Compound activity (PubChem BioAssay)
Hits are enriched below; roughly 3.4% of the tested compounds scored in any of these assays.
FBW7 activator – FBW7 E3 ligase activators, primary screen, biochemical, AlphaScreen, human | 0.13% of 650,000 active | AlphaScreen FBW7–phospho-cyclin E peptide binding, activator screen | F-box/WD repeat-containing protein 7 (Homo sapiens), Q969H0 | normalized activity (activation), % at 26.1 µM | AID 1259310, 2017; in the data active = normalized activity above about 1.9%;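 note: purified mutant Fbw7 with reduced substrate affinity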
Target sequence (Q969H0 whole entry, looked up): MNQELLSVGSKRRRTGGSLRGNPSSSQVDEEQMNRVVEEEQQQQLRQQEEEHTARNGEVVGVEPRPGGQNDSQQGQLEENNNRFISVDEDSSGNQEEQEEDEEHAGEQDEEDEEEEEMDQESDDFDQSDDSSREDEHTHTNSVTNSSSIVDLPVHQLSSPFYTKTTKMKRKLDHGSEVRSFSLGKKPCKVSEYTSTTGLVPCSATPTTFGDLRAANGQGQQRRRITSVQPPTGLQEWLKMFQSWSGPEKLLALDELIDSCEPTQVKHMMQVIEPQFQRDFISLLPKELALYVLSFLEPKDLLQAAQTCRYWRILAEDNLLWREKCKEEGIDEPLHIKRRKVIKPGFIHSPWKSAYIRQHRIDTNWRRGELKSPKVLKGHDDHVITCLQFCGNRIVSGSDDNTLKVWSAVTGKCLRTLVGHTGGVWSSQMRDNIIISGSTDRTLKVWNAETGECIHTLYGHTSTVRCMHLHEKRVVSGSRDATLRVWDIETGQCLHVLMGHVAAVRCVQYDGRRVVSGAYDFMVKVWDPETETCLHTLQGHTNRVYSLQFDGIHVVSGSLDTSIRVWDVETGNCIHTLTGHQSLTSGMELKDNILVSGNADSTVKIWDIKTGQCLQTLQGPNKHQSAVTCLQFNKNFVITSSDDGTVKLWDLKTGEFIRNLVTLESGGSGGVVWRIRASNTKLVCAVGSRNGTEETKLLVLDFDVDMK
MITF inh – MITF inhibitors, primary screen, biochemical, AlphaScreen, human; Microphthalmia-associated transcription factor (Homo sapiens), O75030; AlphaScreen MITF homodimerization, bead proximity signal; inhibition, % at 2.6 µM; 0.91% of 650,000 active; in the data active = inhibition above about 50%;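 note: 0% = vehicle wells with protein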
GPR151 ag – activators of human GPR151, primary screen, cell-based, PathHunter beta-arrestin, luminescence; AID 1508602, 2020; activation, % at 11.2 µM; G-protein coupled receptor 151 (Homo sapiens), Q8TDV0; 1% of 650,000 active; PathHunter beta-arrestin GPR151 cells; in the data active = activation above about 4.9%;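 note: 0% = median of compound wells and 100% = cells with positive control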
TEAD-YAP inh – TEAD-YAP interaction inhibition, primary screen, TEAD-YAP interaction inhibitor project, luminescence, HEK-TIYL cells; TEAD-Gal4/YAP UAS-luciferase luminescence; inhibition, % at 9.12 µM; 1.4% of 640,000 active; AID 1259422, 2018; in the data active = inhibition above about 32%;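 note: 0% = median of test compound wells and 100% = reference inhibitor wells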
* marks the source's active call; other numbers are inactive results; / = no result given; ! = a repeat was not active.

SMILES	FBW7 activator	MITF inh	GPR151 ag	TEAD-YAP inh
CCOc1ccc(N2C(=O)/C(=C/c3cc(C)n(CC)c3C)C(=O)NC2=S)cc1	0	23	-2	-4
COc1cc(OC)c(OC)cc1CN1CCC(O)CC1	0	22	1	16
O=C(c1cc2n(n1)C(C(F)(F)F)CC(c1ccc(Cl)cc1)N2)N1CCN(c2cccc(Cl)c2)CC1 (centres undefined)	0	-22	1	-8
COc1ccc(-c2nc3cnccn3c2NCc2ccco2)cc1OC	0	-8	-1	-45
CCCCNC(=O)CSc1nc2sc(C(=O)OCC)c(C)c2c(=O)n1Cc1cccs1	1	2	-1	5
C=CCOC(=O)C1=C(C)Nc2nnnn2C1c1cccc(OC)c1 (centres undefined)	0	12	-1	50*
C=CCn1c(SCC(=O)Nc2nnc(-c3ccccc3)s2)nnc1-c1cccnc1	0	16	-2	-7
Cc1cc(NC(=O)c2ccc(S(=O)(=O)NC3CC3)cc2)c2cc(F)cc(F)c2n1	0	-11	-1	48*
CCOc1ccc(NC(=O)CN2C(=O)C(C)SC(C)C2=O)cc1 (centres undefined)	0	4	3	1
COc1ccc(CN2CCN(Cc3ccccc3)C(CCO)C2)cc1 (centres undefined)	0	-8	-1	-1
NC(=O)c1cnc(NCc2ccc3c(c2)OCO3)s1	0	5	-2	-21
Cc1cccc(N2CCN(c3ncnc4c3cnn4-c3ccccc3)CC2C)c1 (centres undefined)	1	14	-1	43*
O=C(/C=C/c1cccs1)Nc1ccc(Cl)c2ncsc12	0	-10	1	87*
CC(=O)Nc1ccc(NC(=O)c2ccnc(-c3cccs3)c2)cc1	0	28	0	0
CCOc1ccc(-c2cn(-c3ccccc3)c3[n+]2CCS3)cc1	0	7	3	65*
CC(C(=O)O)N1C(=O)C2C3CC(C2C1=O)C1C3N=NN1c1ccc([N+](=O)[O-])cc1 (centres undefined)	0	2	0	1
CNC(=O)c1ccccc1Nc1cc(Nc2ccc(F)cc2OC)ncc1C(F)(F)F	0	-2	-1	18
COC(=O)CSc1cccc2cccnc12	-1	-11	0	-3
CC1=NOC(=O)/C1=C/c1ccccc1OS(=O)(=O)c1ccc(C)cc1	0	70*	0	5
Cc1ccc2sc(-c3ccc(NC(=O)/C=C/C(=O)O)cc3)nc2c1	1	10	-4	92*
COc1cccc(C2=CC(c3cc(OC)ccc3OC)n3ncnc3N2)c1 (centres undefined)	0	24	0	50*
c1coc(-c2nnc(SCc3nc4ccccc4[nH]3)o2)c1	0	1	-2	44*
COc1ccc(-c2nc3cc(C)ccc3o2)cc1N	0	13	-8	88*
O=C(CCC1CCCC1)NCc1ccc2c(c1)OCO2	0	-6	0	-18
O=[N+]([O-])c1ccc(Cl)c(-n2cnnn2)c1	0	8	1	59*
SMILES	FBW7 activator	MITF inh	GPR151 ag	TEAD-YAP inh
COc1ccc(NC(=O)c2sc3nc(N)c(C#N)cc3c2N)cc1	18*	18	2	-30
Cc1nc(N=Nc2ccc(S(=O)(=O)O)cc2S(=O)(=O)O)c(COP(=O)(O)O)c(C=O)c1O	0	75*!	1	3
Nc1ccc2nc(-c3ccccc3)sc2c1	2.7*	10	-8	85*
O=C1CCCN1CCCNc1nc(N2CCCC2CO)nc2c1ncn2-c1ccsc1 (centres undefined)	0	12	-1	42*
CCOC(=O)C1=C(C)NC2=C(C(=O)C(C(=O)OCC)C(c3ccccc3OC)C2)C1c1cc(OC)ccc1OC (centres undefined)	0	4	-2	10
COc1ccc(-c2noc(C3CCCN(C(=O)c4c(OC)cccc4OC)C3)n2)cc1 (centres undefined)	0	-4	1	47*
Cc1cc(-c2nnc(CCC(=O)NCCC3=CCCCC3)o2)no1	0	5	1	-5
O=C(c1cc([N+](=O)[O-])ccc1N1CCCCC1)N1CCN(c2ccccc2)CC1	0	-1	1	48*
O=C(CCCCCn1c(=S)[nH]c2ccccc2c1=O)NCc1cccnc1	0	4	1	-14
COCCNC(=O)C1CCN(S(=O)(=O)N2CCC(C)CC2)CC1	0	10	-1	8
C=CCOc1ccc(C(=O)Nc2ccccn2)cc1	0	10	-8	52*
Cc1cccc(N=c2oc3c(C)ncc(CO)c3cc2C(=O)Nc2cccc(C)c2)c1	0	-6	-1	-7
Cc1ccc(/C=C2/SC(N3CCN(C)CC3)=NC2=O)cc1	0	58*	-1	3
COc1ccc(NS(=O)(=O)c2ccc(NC(=O)c3cccc([N+](=O)[O-])c3)cc2)cc1	0	3	0	33*
CC(=O)N(C)C1=C(N2CCCCC2)C(=O)c2ccccc2C1=O	0	0	-1	91*
CCOc1ccccc1C1C(C(=O)OC2CCCC2)=C(C)NC2=C1C(=O)CC(C)(C)C2 (centres undefined)	0	-3	2	6
O=C(N1CCN(c2ccccn2)CC1)N1c2ccccc2Sc2ccccc21	1	0	-1	51*
CC(C)(C)NC(=O)NC(=O)COc1ccccc1C#N	0	1	-2	40*
O=C(Cc1cccc([N+](=O)[O-])c1)Nc1cnn(-c2cccc(C(=O)Nc3ccc(N4CCOCC4)cc3)c2)c1	0	0	2	-8
O=C(NCc1cccnc1)/C(=C/c1ccc(-c2cccc(Cl)c2)o1)S(=O)(=O)c1ccccc1	0	6	0	53*
COc1ccc(CCNc2c(C)c(C)nc3ncnn23)cc1	0	-2	1	60*
Nc1ccc(OCC[n+]2ccc(CCS(=O)(=O)O)cc2)cc1	0	0	1	-8
CC(C)CNS(=O)(=O)c1ccc(CCC(=O)N2CCN(c3ccc(F)cc3)CC2)cc1	0	1	0	40*
CC(C)S(=O)(=O)/C(Cl)=C(\Cl)C(=O)Nc1ccccc1Cl	0	24	-3	95*
Nc1nc(NCCOc2ccccc2)cc(-c2csc3ccccc23)n1	0	0	1	42*
SMILES	FBW7 activator	MITF inh	GPR151 ag	TEAD-YAP inh
CCCNc1ccnc2c(-c3cccc(CO)c3)cnn12	0	2	-5	102*
CCOc1ccc(NC(=O)CSc2nc3ccccc3c(=O)n2NC(=O)c2ccc(OC)cc2)cc1	0	7	2	54*
COCCCNC(=O)c1sc2ncnc(N3CCOCC3)c2c1C	0	9	0	3
Cc1csc2n1c(C(=O)c1ccccc1)c(C)[n+]2-c1ccc(Br)cc1	0	6	-1	14
OCCNc1nc(-c2ccccc2)nc2c1ncn2-c1ccsc1	0	-3	2	42*
O=C1CCCN1CCn1cnc2c(NCCc3ccc(O)cc3)nc(N3CCN(c4ccccn4)CC3)nc21	0	5	0	36*
COc1ccc2c(=O)cc(-c3ccccc3)oc2c1	0	2	1	-36
CCn1c(SCc2ccccc2)nnc1-c1cccc([N+](=O)[O-])c1	0	19	1	3
